{"source": "PubChem BioAssay (NCATS)", "note": "Inconclusive results are not listed. Where a call stands in place of a potency, no number is given. Calls of active or inactive are those of the source. Calls come from the whole dose curve; as a rule, active = well fitted cell-killing curve with a large enough effect; inconclusive = small, poorly fitted or top-dose-only effect; inactive = flat fitted curve, though single readings scatter. Potency is the fitted concentration of half-maximal effect.", "data": [{"assay": "qHTS of pediatric cancer cell lines to identify multiple opportunities for drug repurposing: Primary screen for TC32 cells (AID 1347089); note: nearly all actives have a fitted effect of over 60% in size", "conditions": "TC32 Ewing sarcoma viability, CellTiter-Glo luminescence, 48 h; series mostly up to 45.8 µM", "source_text": "Drug repurposing or repositioning has been offered as a strategy for drug development in oncology programs. This approach has special potential for childhood cancers and other rare or orphan diseases, where the expected return on new drug development has been a disincentive to pharmaceuticals.\nIn this project we exploit the poly-pharmacology of drugs to discover new indications via phenotypic screening of a panel of 19 well-characterized cell lines derived from solid tumors seen in children and adolescents. The goal is to identify approved drugs with previously unrecognized anticancer properties that has the potential to reveal new mechanisms and biological processes involved in carcinogenesis or drug resistance. We employed a titration-based paradigm (quantitative high-throughput screening or qHTS), where all compounds were tested at multiple concentrations for their effect on cell viability. Concentration-response curves (CRCs) were derived directly from the primary screen, and both potency and efficacy values were used to identify compounds with robust bioactivity profiles. We screened the NIH Chemical Genomics Center (NCGC) Pharmaceutical Collection (NPC) and Mechanism Interrogation Plate (MIPE) small molecule collections of approved and investigational compounds against these cell lines; and measured metabolically active cells after 48 hours of compound treatment as a proxy for cell viability.\nAssay Submitter: Nathalia J. Martinez, National Center for Advancing Translational Sciences, National Institutes of Health, Rockville, MD, USA; email: natalia.martinez@nih.gov\n[1] Shen, M et al. Quantitative high-throughput phenotypic screening of pediatric cancer cell lines identifies multiple opportunities for drug repurposing. Oncotarget 2017 Dec 19;9(4):4758-4772. PMID 29435139.\nThe cells were obtained from University of North Carolina (UNC), Pediatric Preclinical Testing Program (PPT), and Coriell Institute (CI).\nqHTS cell viability assay:\nCells were assayed in growth media at a density of 500-1,000 cells/well. Five microliters of cells were dispensed into 1,536-well, white, solid-bottom, TC-treated plates (Greiner Bio One) using a multidrop dispenser and incubated at 37 degrees C, 5% CO2, under a humidified atmosphere for 5 hours. Twenty-three nanoliters of compounds and controls (neutral control DMSO or positive control bortezomib at final concentration of 2.3 uM) were subsequently transferred by Kalypsys pintool. For primary screens, the MIPE collection was tested at 11-point dilutions (final concentrations range from 0.78 nM to 46 µM) and the NPC collection at 8-point dilutions (final concentrations range from 0.59 nM to 46 µM). Compounds tested in follow-up screens were assayed at 11-point dilutions. Cells were incubated for 48 hours, followed by addition of 3 uL of CellTiter-Glo (Promega). After a 15min incubation at room temperature, samples were analyzed for luminescence intensity using a ViewLux High-throughput CCD imager equipped with clear filters.", "values": [{"smiles": "C1COC(NC(C2CC2)C2CC2)=N1", "Potency": "inactive"}, {"smiles": "Cc1ccc(NC(=O)c2cccc(C(C)(C)C#N)c2)cc1Nc1ccc2ncn(C)c(=O)c2c1", "Potency": "inactive"}, {"smiles": "NS(=O)(=O)c1cc2c(cc1Cl)NC=NS2(=O)=O", "Potency": "inactive"}, {"smiles": "NC(=O)c1cnccn1", "Potency": "inactive"}, {"smiles": "C[C@]12CC[C@H](O)CC1=CC[C@@H]1[C@H]2CC[C@]2(C)C(c3cccnc3)=CC[C@H]12", "Potency": "inactive"}, {"smiles": "OC[C@H](Cc1ccccc1)Nc1nc(Oc2ccc3c(c2)CCC3)nc2c1ncn2Cc1ccc(-c2ccccc2)cc1", "Potency": "inactive"}, {"smiles": "O=c1[nH]cnc2[nH]ncc12", "Potency": "inactive"}, {"smiles": "CNCc1ccc(-c2[nH]c3cc(F)cc4c3c2CCNC4=O)cc1", "Potency": "inactive"}, {"smiles": "CC(C)C[C@H](NC(=O)[C@@H](O)[C@H](N)Cc1ccccc1)C(=O)O", "Potency": "inactive"}, {"smiles": "CCOC(=O)C1=C[C@]2(CC)CCCN3CCc4c(n1c1ccccc41)[C@@H]32", "Potency": "inactive"}, {"smiles": "CC(C=CC1=C(C)CCCC1(C)C)=CC=CC(C)=CC(=O)O", "Potency": "inactive"}, {"smiles": "COc1ccc(-c2ccc3c(N4CCOC[C@H]4C)nc(N4CCOC[C@H]4C)nc3n2)cc1CO", "Potency": "0.165 µM (active)"}, {"smiles": "Cc1cc([C@@H](C)Nc2ccccc2C(=O)O)c2nc(N3CCOCC3)cc(=O)n2c1", "Potency": "12 µM (active)"}, {"smiles": "O=C(O)COCCN1CCN(C(c2ccccc2)c2ccc(Cl)cc2)CC1", "note": "(stereo not given)", "Potency": "inactive"}, {"smiles": "N#Cc1ccc(C(c2ccc(C#N)cc2)n2cncn2)cc1", "Potency": "inactive"}, {"smiles": "Cc1ccccc1C(C(=O)NC1CCCC1)N(C(=O)Cn1cnc2ccccc21)c1cccc(F)c1", "note": "(stereo not given)", "Potency": "inactive"}, {"smiles": "Cc1ccc(-n2nc(C(C)(C)C)cc2NC(=O)Nc2ccc(OCCN3CCOCC3)c3ccccc23)cc1", "Potency": "inactive"}, {"smiles": "CNC[C@H](O)c1cccc(O)c1", "Potency": "inactive"}, {"smiles": "NC(=O)c1ccc(-c2nc(-c3ccc4c(c3)OCO4)c(-c3ccccn3)[nH]2)cc1", "Potency": "inactive"}, {"smiles": "Cc1csc(NC(=O)c2sc3nc4c(c(C(F)(F)F)c3c2N)CCC4)n1", "Potency": "inactive"}, {"smiles": "CCC(C)N(C)C(=O)c1cc2ccccc2c(-c2ccccc2Cl)n1", "note": "(stereo not given)", "Potency": "inactive"}, {"smiles": "NCCCC(N)(C(=O)O)C(F)F", "note": "(stereo not given)", "Potency": "inactive"}, {"smiles": "Cc1ccnc(NS(=O)(=O)c2ccc(NC(=O)Nc3ccc(S(=O)(=O)Nc4nccc(C)n4)cc3)cc2)n1", "Potency": "inactive"}, {"smiles": "CN(C)c1ccc(C2Nc3ccc4ccccc4c3C3=C2C(=O)CC(C)(C)C3)cc1Br", "note": "(stereo not given)", "Potency": "inactive"}, {"smiles": "CC(C)NCC(O)COc1ccc(COCCOC(C)C)cc1", "note": "(stereo not given)", "Potency": "inactive"}, {"smiles": "C[C@H](NC(=O)Cc1cc(F)cc(F)c1)C(=O)N[C@@H]1C(=O)N(C)c2ccccc2-c2ccccc21", "Potency": "inactive"}, {"smiles": "CCOc1ccn(-c2ccc(F)cc2)c(=O)c1C(=O)Nc1ccc(Oc2ccnc(N)c2Cl)c(F)c1", "Potency": "inactive"}, {"smiles": "COc1cc(Nc2ncc3c(n2)-c2ccc(Cl)cc2C(c2c(F)cccc2OC)=NC3)ccc1C(=O)O", "Potency": "0.186 µM (active)"}, {"smiles": "O=C(O)CCc1ccc(NCc2cccc(Oc3ccccc3)c2)cc1", "Potency": "inactive"}, {"smiles": "CC1(C)SCCN(S(=O)(=O)c2ccc(OCC#CCO)cc2)[C@@H]1C(=O)NO", "Potency": "inactive"}, {"smiles": "Cc1cccc(-c2[nH]c(C(C)(C)C)nc2-c2ccc3nccnc3c2)n1", "Potency": "13.1 µM (active)"}, {"smiles": "Fc1ccc(Cl)cc1-c1nc(Nc2ccncc2)c2nccnc2n1", "Potency": "inactive"}, {"smiles": "Cc1c(C)c2c(c(C)c1O)CCC(C)(COc1ccc(CC3SC(=O)NC3=O)cc1)O2", "note": "(stereo not given)", "Potency": "inactive"}, {"smiles": "O=c1ncn2nc(Sc3ccc(F)cc3F)ccc2c1-c1c(Cl)cccc1Cl", "Potency": "inactive"}, {"smiles": "Cc1cc(-c2ccc(CC(=O)Nc3ccc(-c4cccnc4)cc3)cc2)ccn1", "Potency": "inactive"}, {"smiles": "N#CC[C@H](C1CCCC1)n1cc(-c2ncnc3[nH]ccc23)cn1", "Potency": "inactive"}, {"smiles": "Cc1cc2c(C(C)C)c(O)c(O)c(C=O)c2c(O)c1-c1c(C)cc2c(C(C)C)c(O)c(O)c(C=O)c2c1O", "Potency": "inactive"}, {"smiles": "CC(C)(Sc1ccc(CCN(CCCCC2CCCCC2)C(=O)NC2CCCCC2)cc1)C(=O)O", "Potency": "inactive"}, {"smiles": "CCCc1nn(C)c2c(=O)[nH]c(-c3cc(S(=O)(=O)N4CCN(C)CC4)ccc3OCC)nc12", "Potency": "inactive"}, {"smiles": "COc1cc2c(cc1OC)CN(CCc1ccc(NC(=O)c3cccc4c(=O)c5cccc(OC)c5[nH]c34)cc1)CC2", "Potency": "inactive"}]}]}
